Measured values as given in PubChem BioAssay AID1159580 (chemical genetic matrix, 2015).
The whole screen tested about 5,500 compounds, of which about 2,000 (36%) were called active. Another 18% or so got no clear call; they are omitted. No stated cut-off is given here; in the data, active means normalized growth mostly below about 0.91 (no sharp cut-off); inconclusive means no clear call, values can overlap the other calls; inactive means mostly above about 0.92. The list shows a part of the results.

Test: chemical genetic growth profiling, strain panel (AID 1159580);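 further: tested at 20 µM; growth read once vehicle control cultures reached saturation at 30 °C; 1 = growth at the plate median or of vehicle wells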
Settings: S. cerevisiae deletion strains, growth OD
[1] = locus YAL013W, strain DEP1, stronger effect = lower value
[2] = locus YBR229C, strain ROT2, stronger effect = lower value
[3] = locus YDL101C, strain DUN1, stronger effect = lower value
[4] = locus YDL134C, strain PPH21, stronger effect = lower value
[5] = locus YDR150W, strain NUM1, stronger effect = lower value
[6] = locus YEL061C, strain CIN8, stronger effect = lower value
[7] = locus YGR078C, strain PAC10, stronger effect = lower value
[8] = locus YHR030C, strain SLT2, stronger effect = lower value
[9] = locus YHR087W, strain rtc3, stronger effect = lower value
[10] = locus YJR043C, strain POL32, stronger effect = lower value
[11] = locus YJR075W, strain HOC1, stronger effect = lower value
[12] = locus YLR039C, strain RIC1, stronger effect = lower value
[13] = locus YLR058C, strain SHM2 (second series), stronger effect = lower value
[14] = locus YLR085C, strain ARP6, stronger effect = lower value
[15] = locus YLR262C, strain YPT6, stronger effect = lower value
[16] = locus YML094W, strain GIM5, stronger effect = lower value
[17] = locus YMR219W, strain ESC1, stronger effect = lower value
[18] = locus YMR263W, strain SAP30, stronger effect = lower value
[19] = locus YNL128W, strain TEP1, stronger effect = lower value
[20] = locus YNL153C, strain GIM3, stronger effect = lower value
[21] = locus YNL298W, strain CLA4 (second series), stronger effect = lower value
[22] = locus YNL322C, strain KRE1, stronger effect = lower value
[23] = locus YNR030W, strain Alg12, stronger effect = lower value
[24] = locus YPL055C, strain LGE1, stronger effect = lower value
[25] = locus YPL241C, strain CIN2, stronger effect = lower value
[26] = locus YPR135W, strain CTF4, stronger effect = lower value

Measured: normalized growth

COc1ccc(OCC(N)=O)cc1
inactive: [1] 1.01 | [2] 1.02 | locus YCL061C, strain MRC1, stronger effect = lower value 1.01 | [3] 1.01 | [4] 1.01 | [5] 0.898 | [6] 1.03 | [7] 1.01 | locus YGR229C, strain SMI1, stronger effect = lower value 1.01 | [8] 1.07 | [9] 1.01 | locus YJL187C, strain SWE1, stronger effect = lower value 1.01 | [10] 1.02 | [11] 1.04 | [12] 1.02 | [13] 1.02 | [14] 1.05 | [15] 1.04 | [16] 1.02 | [17] 1.01 | [18] 0.996 | locus YMR307W, strain GAS1, stronger effect = lower value 1.07 | [19] 1.01 | [20] 1.01 | [21] 1.03 | [22] 1.03 | [23] 1.02 | locus YOL006C, strain TOP1, stronger effect = lower value 1.01 | [24] 1.01 | [25] 1.02 | [26] 1.04

COc1ccc2c(c1)CCCN2C(=O)NC(=O)c1c(F)cccc1Cl
inactive: [1] 1 | [2] 1.01 | [3] 1.04 | [4] 0.984 | [5] 1.07 | [6] 0.998 | [7] 1.02 | [8] 1.06 | [9] 0.95 | [10] 1.04 | [11] 0.997 | [12] 0.967 | [13] 0.975 | [14] 1 | [15] 0.925 | [16] 0.973 | [17] 0.997 | [18] 1.04 | [19] 1.01 | [20] 1.03 | [21] 1.03 | [22] 0.998 | [23] 1 | [24] 0.98 | [25] 1.02 | [26] 1.05
